Source: PubChem BioAssay (National Center for Advancing Translational Sciences (NCATS))
In the library only some 2.2% were active in any assay of this set; here they are far more common.
HepG2 viability: qHTS for Inhibitors of TGF-b: Cytotox Counterscreen; HepG2 CAGA-GFP viability, ATP luminescence, 18 h; Potency, µM (doses to about 46.1 µM), for the others: at the highest dose activity change, negative = cytotoxicity, usual class: cytotoxic; actives 0.76% (n = 410,000); further: potency means the concentration at half of the fitted maximal effect
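HepG2 CAGA-GFP cells (1000/well, DMEM with 1% FBS) received compound, then TGF-beta at 500 pg/mL final, and were incubated 18 hours at 37 degrees C. Viability was read by CellTiter-Glo luminescence. Media-only wells were set as complete cell-killing and DMSO as no toxicity.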
ATXN2 expr inh: Primary qHTS for Inhibitors of ATXN expression; HEK-293 ATXN2-luciferase reporter, luminescence, 24 h; Potency, µM (highest dose often 57 µM), inactives show top-dose activity change, negative = inhibition, actives largely listed as inhibitors; actives 0.72% (n = 360,000); AID 1745845, 2022; further: potency means the concentration at half of the fitted maximal effect; on the % scale 0 is the no-effect control and ±100 the full control effect; nearly all actives have a fitted effect of over 55% in size
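qHTS (up to 57 uM final) was run with 24 h compound exposure of reporter cells at 37 °C. Each well was multiplexed: SteadyGlo luminescence measured ATXN2-luciferase expression after a fluorogenic Gly-Phe-AFC viability readout (25 uM final).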
TGFb inhibitor: qHTS for Inhibitors of TGF-b | HepG2 CAGA-GFP TGF-b/SMAD3 reporter, GFP fluorescence, 18 h; TGF-beta stimulated, 500 pg/mL final | Potency, µM (titrated, usually from 46.1 µM), for the others: at the top dose activity, negative = inhibition, usual class: inhibitors | actives 1.2% (n = 410,000) | AID 588855, 2011; further: potency means the concentration at half of the fitted maximal effect; on the % scale 0 is the no-effect control and ±100 the full control effect; nearly all actives have a fitted effect of over 65% in size
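TGF-beta reporter screen: HEPG2 CAGA-GFP, 1% FBS, 500 pg/mL TGF-beta final, 18 h; per-cell GFP summed per well; curves fitted and categorized by class.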
S2 tox: Viability Counterscreen for Primary qHTS for Inhibitors of ATXN expression | Potency, µM (titrated, usually from 56.7 µM), usual class: cytotoxic | S2 cells (HEK-293 line with an ATXN2-luciferase reporter) viability, CellTiter-Fluor protease fluorescence, 24 h | actives 0.49% (n = 400,000); further: potency means the concentration at half of the fitted maximal effect; nearly all actives have a fitted effect of over 40% in size
IDH1 R132H inh: qHTS for Inhibitors of mutant isocitrate dehydrogenase 1 (IDH1): qHTS; Isocitrate dehydrogenase [NADP] cytoplasmic (Homo sapiens), O75874; IDH1-R132H enzyme, NADPH consumption, diaphorase/resazurin fluorescence; Potency, µM (doses to about 76.6 µM), inactives show top-dose activity change, negative = inhibition, usual class: inhibitors; actives 0.093% (n = 390,000); AID 602179, 2012; further: potency means the concentration at half of the fitted maximal effect; on the % scale 0 is the no-effect control and ±100 the full control effect; nearly all actives have a fitted effect of over 65% in size
Target sequence (O75874 whole entry R132H, stated change not applied): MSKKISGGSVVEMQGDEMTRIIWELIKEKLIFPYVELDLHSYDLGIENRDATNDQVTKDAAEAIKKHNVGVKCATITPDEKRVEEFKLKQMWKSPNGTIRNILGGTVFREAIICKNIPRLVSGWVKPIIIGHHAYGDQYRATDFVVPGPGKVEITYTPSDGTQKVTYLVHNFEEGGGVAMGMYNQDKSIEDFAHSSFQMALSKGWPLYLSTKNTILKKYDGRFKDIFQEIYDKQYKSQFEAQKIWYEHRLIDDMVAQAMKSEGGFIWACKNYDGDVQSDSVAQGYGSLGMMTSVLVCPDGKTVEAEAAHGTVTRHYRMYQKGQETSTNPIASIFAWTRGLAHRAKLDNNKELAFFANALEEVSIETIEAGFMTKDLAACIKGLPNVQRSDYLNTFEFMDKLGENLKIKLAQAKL
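IDH1-R132H (0.5 ug/mL dispensed) in pH 7.5 Tris buffer was preincubated 30 min with compound, then given a substrate mix of 0.016 mM NADPH and 2 mM alpha-KG for 80 min at room temperature; remaining NADPH was read by diaphorase/resazurin fluorescence.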
LDHA block: qHTS assay for inhibitors of human lactate dehydrogenase; L-lactate dehydrogenase A chain (Homo sapiens), P00338; purified LDHA, NADH/diaphorase-resazurin fluorescence; active compounds read low; activity change, % (values are at about 110 or 230 µM); actives 0.15% (n = 480,000); AID 1347041, 2019; in the data active means activity change below about -30%; inconclusive means mostly about -25% to -30%;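 further: plate controls were DMSO wells for no effect and wells without enzyme for full effect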
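Human LDH5 (2 nM) was incubated with 0.06 mM NADH and 0.2 mM pyruvate for 5 min at room temperature in Tris pH 7.4. Remaining NADH was coupled through diaphorase/resazurin, and resorufin fluorescence was read at 0 and 20 min.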
IDH1 autofl: qHTS for Inhibitors of mutant isocitrate dehydrogenase 1 (IDH1): Cherrypicks Autofluorescence Interference; shares compounds with IDH1 R132H inh; 750 tested, under 10 active; Resorufin detection reagent fluorescence interference, cell-free; inhibition of signal, % at 51.2 µM;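 further: 0% = wells with normal resorufin and full inhibition = wells lacking resorufin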
IDH1 WT: qHTS for Inhibitors of mutant isocitrate dehydrogenase 1 (IDH1): Cherrypicks in WT IDH1; actives 9% (n = 750); WT IDH1 enzyme, NADPH diaphorase/resazurin fluorescence; Potency, µM (titrated, usually from 115 µM), inactives show top-dose activity change, negative = inhibition, hits mostly inhibitors; shares compounds with IDH1 R132H inh;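 further: potency means the concentration at half of the fitted maximal effect; 0% = full WT IDH1 enzyme control and full inhibition = no enzyme wells; nearly all actives have a fitted effect of over 55% in size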
Target sequence (O75874 whole entry, looked up): as the sequence (O75874 whole entry R132H, stated change not applied) above, with H132R counted along it
mIDH1 confirm: qHTS for Inhibitors of mutant isocitrate dehydrogenase 1 (IDH1): Confirmation of Cherrypicks | Potency, µM (doses to about 76.6 µM), for inactives: at the highest dose activity change, negative = inhibition, usual class: inhibitors | actives 83% (n = 750) | shares compounds with IDH1 R132H inh | IDH1 R132H enzyme, NADPH diaphorase/resazurin fluorescence; further: potency means the concentration at half of the fitted maximal effect; nearly all actives have a fitted effect of over 50% in size
The depositor's hits bear a star; i = inactive; ? = inconclusive; / = no result shown; [ ] = dose if it differs, or a comment. Unless noted, the call rests on the fitted dose curve; in most records, active means well fitted curve in the direction sought with a large enough effect; inconclusive means small, poorly fitted or top-dose-only effect, or another doubt; inactive means no such curve, though single readings can be large; an effect the other way counts as inactive or inconclusive.

SMILES | HepG2 viability | ATXN2 expr inh | TGFb inhibitor | S2 tox | IDH1 R132H inh | LDHA block | IDH1 autofl | IDH1 WT | mIDH1 confirm
Cn1c(=O)c(NC2CCCCC2)c2c3c(cccc31)C(=O)c1ccccc1-2 | -19.1% | -6.9% | 230.2% | / | ? | -0.9 | -0.3 | 11.5% | 22.4µM*
COc1ccccc1N(C(=O)c1snc(C(N)=O)c1N)C(C(=O)NC1CCCCC1)c1cccc(OC)c1OC (configuration not stated) | 4.9% | -0.7% | -12.9% | i | ? | -4.6 | 3.0 | -1.2% | ?
Cc1csc(NC(=O)CCCC(=O)O)c1-c1nc2ccccc2s1 | -6.7% | -12.5% | 1.9% | ? | ? | -2.1 | -1.9 | 8.0% | 25.1µM*
Cc1ccc(NCc2nc3ccccc3n2CCOc2ccccc2C)cc1 | -59.8% | -22.5% | ? | ? | -6.9% | 3.7 | / | / | /
C[C@@H]1CN([C@H](C)CO)S(=O)(=O)c2ccc(C#Cc3ccccc3F)cc2O[C@H]1CN(C)C(=O)c1ccc2c(c1)OCO2 | -29.5% | ? | ? | 12.6µM* | ? | 2.0 | -1.4 | 4.5% | 5.62µM*
CN(C)S(=O)(=O)c1ccc(NC(=O)c2ccncc2)cc1 | -1.7% | 6.6% | 4.2% | i | -10.1% | -12.7 | / | / | /
Cc1ccc(NC(=O)CN2C(=O)COc3ccc(S(=O)(=O)N4CCCCCC4)cc32)cc1Cl | -54.3% | / | 10µM* | / | ? | -1.8 | -8.3 | 0.3% | 14.1µM*
COCCn1c(SCC(=O)N2CCc3ccccc3C2)nc2cc(Cl)ccc2c1=O | -4.7% | -8.1% | -10.5% | ? | 26.1µM* | -3.1 | -7.0 | 8.2% | 11.2µM*
Cc1cc(C)cc(N(C(=O)c2ccco2)C(C(=O)NC2CCCC2)c2ccncc2)c1 (configuration not stated) | -0.7% | -19.6% | 5.4% | i | ? | -0.8 | 4.9 | 7.0% | 44.7µM*
COc1ccc(N(CC(=O)N2CCN(c3ccc(Cl)cc3)CC2)S(=O)(=O)c2c(C)n[nH]c2C)cc1 | -16.6% | ? | -25.2% | i | ? | -10.3 | -2.3 | -7.3% | 12.6µM*
O=C1CCCC[C@@H](O)[C@H](O)C[C@H](c2ccccc2)O1 | / | 3.1% | / | i | / | 2.9 | / | / | /
Cc1ccc(NC(=O)CSc2nnc(-c3cc4occc4n3C)n2-c2ccccc2C)cc1F | -13.0% | / | -21.1% | / | -11.2% | 0.9 | / | / | /
COc1cc(NS(=O)(=O)c2ccc(NC(=S)NC(=O)/C=C/c3ccc(OC)c(OC)c3)cc2)ncn1 | 0.3% | -3.0% | 6.8% | i | ? | -8.0 | / | / | /
CC(C)c1nc(N2CCOCC2)c(C#N)c2c1CCCC2 | -20.5% | 7.6% | 2.5% | i | ? | -3.4 | 0.9 | 5.4% | 35.5µM*
CC1CN(C(=O)c2ccc(NS(=O)(=O)c3ccc(C(C)(C)C)cc3)cc2)CC(C)O1 (configuration not stated) | -3.3% | -9.2% | -4.0% | i | ? | 0.1 | -8.9 | 6.6% | 35.5µM*
Cc1sc(NC(=O)c2ccco2)c(C(c2cccnc2)N2CCC(C)CC2)c1C (configuration not stated) | -9.0% | ? | ? | ? | ? | -6.4 | -4.6 | 1.3% | ?
CCOc1cc(C2c3c(-c4ccccc4)n[nH]c3C(=O)N2c2ccc(C(=O)O)cc2)ccc1O (configuration not stated) | -0.3% | -9.8% | 3.6% | ? | -7.1% | -13.1 | / | / | /
O=S(=O)(/N=C(/Nc1ccc(Cl)c(S(=O)(=O)Nc2ccccc2Cl)c1)c1ccc(F)cc1)c1ccccc1 | 7.9% | ? | ? | i | ? | -11.1 | -0.8 | 3.0% | ?
CC1(C)CC(=O)C2=C(C1)NC1=C(C(=O)c3ccccc31)C2c1cc([N+](=O)[O-])ccc1O (configuration not stated) | 8.9% | -20.6% | -16.9% | ? | ? | -6.3 | 10.6 | -7.0% | 31.6µM*
COc1cccc(CN2CCC(C(=O)Nc3ccc(Oc4cccnc4)cc3)CC2)c1 | -13.5% | -10.6% | ? | i | 10.8% | 0.6 | / | / | /
CC1=CC(=O)C2=C(C)CC[C@@H]3[C@@H](OC(=O)[C@H]3C)[C@H]12 | / | / | / | i | / | / | / | / | /
COc1ccc2[nH]cc(C(=O)CN3CC(C)CC(C)C3)c2c1 (configuration not stated) | -6.5% | -14.5% | 0.5% | ? | 8.9% | 4.6 | / | / | /
COc1ccc(Cl)cc1N(C(=O)c1ccco1)C(C(=O)NC1CCCC1)c1cccnc1 (configuration not stated) | -5.7% | -4.2% | -11.8% | i | ? | -16.9 | 1.9 | -2.0% | ?
N=c1c(S(=O)(=O)c2ccccc2)cc2c(=O)n3ccccc3nc2n1C1CCCC1 | -23.0% | -0.7% | 13.8% | i | 18.5µM* | -4.2 | 0.1 | 4.7% | 7.08µM*
O=C(NC1CCCCC1)C(c1ccncc1)N(C(=O)c1ccco1)c1ccc(F)cc1 (configuration not stated) | 13.5% | -1.2% | 8.2% | i | ? | 0.5 | 1.2 | -1.0% | 39.8µM*
CC(NC(=S)NCCc1ccccc1)C(c1cccs1)N1CCN(Cc2ccccc2)CC1 (configuration not stated) | -43.4% | ? | ? | ? | -3.5% | 2.7 | / | / | /
CCCC(=O)NC(c1ccco1)c1cc([N+](=O)[O-])c2cccnc2c1O (configuration not stated) | -41.3% | ? | -24.1% | i | 1.4% | -3.2 | / | / | /
CCSc1sccc1C1C(C#N)=C(N)N(c2cccnc2)C2=C1C(=O)CC(C)(C)C2 (configuration not stated) | -0.1% | 2.3% | -3.0% | ? | 58.5µM* | 6.0 | -2.9 | -5.7% | 28.2µM*
N#Cc1ccccc1Cn1cc(/C=C/[N+](=O)[O-])c2ccccc21 | 7.08µM* | ? | 4.47µM* | / | 28.2µM* | -0.1 | 5.1 | ? | 20µM*
